Bioassay records as filed in PubChem.
An excerpt weighted towards active compounds, which were near 1.1% of everything screened.
CaV13 FRET inh – Disruptors of the CACNA1D IQ motif to Ca2+-dependent inactivation inhibitor domain association, primary screening, Förster resonance energy transfer in intact living …. actives 0.098% (n = 340,000). inhibition, % at 12.3 µM. HEK cells, CFP/YFP FRET ICDI-IQ, plate reader, 10 min; percent FRET-ratio fall versus neutral wells;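 active = mean replicate inhibition of at least 30% and at least 1% of replicates passing that level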;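 also: 0% = median of the neutral control wells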
Granule exo inh – lytic granule exocytosis inhibition; TALL-104 LAMP-1 surface exposure, flow cytometry; cells stimulated with thapsigargin and PMA; inhibition, % at 10 µM; actives 0.66% (n = 360,000); AID 651702;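 active = inhibition above about 55%, limit read from the data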
VLA-4 inh – inhibition in a human VLA-4 binding assay | actives 0.2% (n = 330,000) | VLA-4 expressing cells, ligand binding flow cytometry | AID 2557 | inhibition, % (about 7 µM as worked out from the volumes in the protocol) | P13612; in the data active = inhibition above about 50%
Target sequence (P13612 whole entry, looked up): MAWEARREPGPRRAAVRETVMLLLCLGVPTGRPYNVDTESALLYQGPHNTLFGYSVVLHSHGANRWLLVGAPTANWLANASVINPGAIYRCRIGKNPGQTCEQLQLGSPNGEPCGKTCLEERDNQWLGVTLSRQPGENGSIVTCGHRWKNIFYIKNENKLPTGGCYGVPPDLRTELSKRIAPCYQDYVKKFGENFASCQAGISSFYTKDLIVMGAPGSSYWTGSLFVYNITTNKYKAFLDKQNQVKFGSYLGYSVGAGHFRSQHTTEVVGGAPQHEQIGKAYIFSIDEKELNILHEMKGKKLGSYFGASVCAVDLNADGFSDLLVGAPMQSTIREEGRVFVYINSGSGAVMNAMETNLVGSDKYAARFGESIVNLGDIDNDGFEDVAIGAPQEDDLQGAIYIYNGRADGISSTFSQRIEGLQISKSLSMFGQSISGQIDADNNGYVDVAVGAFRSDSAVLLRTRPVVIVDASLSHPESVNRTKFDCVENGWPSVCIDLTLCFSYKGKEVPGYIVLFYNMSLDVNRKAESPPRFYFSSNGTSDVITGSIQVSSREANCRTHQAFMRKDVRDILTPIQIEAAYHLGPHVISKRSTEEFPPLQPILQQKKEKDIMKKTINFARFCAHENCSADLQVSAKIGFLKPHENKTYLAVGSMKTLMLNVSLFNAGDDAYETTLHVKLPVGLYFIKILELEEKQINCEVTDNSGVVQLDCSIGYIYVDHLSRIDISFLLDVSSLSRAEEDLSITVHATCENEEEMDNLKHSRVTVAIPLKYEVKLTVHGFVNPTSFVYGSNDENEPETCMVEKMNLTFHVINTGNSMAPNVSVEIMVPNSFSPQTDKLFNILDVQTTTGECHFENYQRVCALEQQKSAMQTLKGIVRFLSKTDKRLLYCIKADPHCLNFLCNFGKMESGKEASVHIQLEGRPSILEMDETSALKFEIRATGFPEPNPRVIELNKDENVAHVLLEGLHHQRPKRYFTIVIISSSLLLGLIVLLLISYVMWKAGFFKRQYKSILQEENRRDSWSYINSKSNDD
ABCB6 inh 2 – blocks the human ABCB6 transporter; Q9NP58; K562-ABCB6 porphyrin accumulation, flow cytometry, 1 h; active compounds read low; fluorescence ratio to DMSO, % at 10 µM; actives 0.19% (n = 360,000);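 active = fluorescence ratio to DMSO below 75%, the collection mean minus 3 SD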;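 also: signal is porphyrin accumulated inside mitochondria; 100% equals median channel fluorescence of DMSO control wells; lower ratio means ABCB6 inhibition with less porphyrin fluorescence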
VLA-4 allo CP – human VLA-4 allosteric modulation in cherry picked compounds; U937 cells, HUTS-21 LIBS mAb binding, flow cytometry; LDV ligand present at threefold Kd; shares compounds with VLA-4 inh; actives 2% (n = 1,300); inhibition, % at 6.7 µM; in the data active = inhibition above about 40%;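 also: 0% = ligand without compound and 100% = no ligand background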
* hit, by the source's call; . = no result shown.

SMILES	CaV13 FRET inh	Granule exo inh	VLA-4 inh	ABCB6 inh 2	VLA-4 allo CP
O=C(O)c1cccc(NS(=O)(=O)c2cccc3cccnc23)c1	10	5	50*	101	18
COc1cccc(-c2sc3cc(OC)c(OC)cc3c2-c2ccc(OCCN3CCCCC3)cc2)c1	.	62*	.	103	0
COc1ccc(/C=C\C(=O)NCc2ccc3c(c2)cc(C)n3C)cc1OC	7	15	58*	95	2
Cc1cc(Nc2ccccc2)nc2cc(O)ccc12	-4	4	56*	97	-11
COc1ccc(CNC(=O)N2CCN(c3cccc(C)c3C)CC2)cc1OC	-8	4	-7	92	.
O=c1c2[nH]c3cccc(Cl)c3c2ncn1CCN1CCCCC1	-1	1	-1	96	5
Cc1cc(C)c(S(=O)(=O)N2CCN(C(=O)c3cc4ccccc4oc3=O)CC2)c(C)c1	-2	2	16	98	.
Cc1ccc2nc(NC(=O)C3=NN(c4ccccc4)C(=O)CC3)sc2c1	-6	4	-6	109	.
Cc1ccc(Nc2nc(N)nc(CN3CCN(c4ccccc4F)CC3)n2)cc1	-5	2	26	95	.
CCOc1cccc(N2C(=O)CC(N(CCc3ccc(OC)c(OC)c3)C(=O)CC)C2=O)c1 (stereo not given)	.	-2	7	100	-8
COc1ccc(OC)c2sc(NC(=O)c3cccc(N4C(=O)CCC4=O)c3)nc12	-7	1	65*	97	4
O=C(COC(=O)c1ccc(F)cc1)NCC1CCCCC1	-5	-4	51*	96	0
Nc1[nH]c(C(=O)c2ccccc2)c(-c2ccccc2Cl)c1C(=O)NCCc1c[nH]c2ccccc12	-15	.	.	.	.
COCc1cc(N2CCNC[C@@H]2C)ccc1N1C[C@@H](C)O[C@@H](C)C1	-8	.	.	.	.
C[C@H]([C@H](O)c1ccccc1)N(C)C(=O)CN	-9	-4	51*	100	-1
O=C(N/N=C/c1cc(O)ccc1Br)c1cccnc1	-22	15	2	109	.
O=C(NCc1ccccc1)[C@H]1CCCN1C(=O)[C@H]1CCCN1C(=O)c1cccc(Cl)c1	-9	.	.	.	.
Cc1cc(NC(=O)CSc2ccc3nnc(-c4ccc(Cl)cc4)n3n2)no1	-4	-1	-1	96	4
O=C(O)c1ccc(NC2OC[C@@H](O)[C@H](O)[C@H]2O)cc1 (stereo not given in full)	-4	-7	59*	93	-6
Cc1ccc(N2CC(C(=O)Nc3ccc(S(=O)(=O)NCC4CCCO4)cc3)CC2=O)cc1C (stereo not given)	-5	17	3	94	.
COc1ccc(N2C(=O)c3n[nH]c(C)c3C2c2cccc(C(F)(F)F)c2)cc1 (stereo not given)	-4	.	.	.	.
CCCN1CCCCC(NC(=O)OC(C)(C)C)C1=O (stereo not given)	-2	.	.	.	.
CCC(=O)N(Cc1ccc(S(N)(=O)=O)cc1)C1CC(=O)N(c2ccc(OC)cc2)C1=O (stereo not given)	.	0	0	100	4
CCCOc1ccc(-c2cc(C(=O)NCC3CCCO3)c3ccccc3n2)cc1 (stereo not given)	-4	-3	43	97	-5
FC(F)(F)c1cccc(NC(=S)Nc2ccc(Cl)cc2Cl)c1	-4	-3	90*	88	11
SMILES	CaV13 FRET inh	Granule exo inh	VLA-4 inh	ABCB6 inh 2	VLA-4 allo CP
O=C(O)C1(O)C[C@H](O)C(O)[C@@H](O)C1 (stereo not given in full)	-5	-2	50*	104	1
O=C(Cc1ccc(S(=O)(=O)N2CCOCC2)s1)Oc1ccc(F)cc1	-6	4	-14	95	.
CC(C)C(=O)Nc1ccc2c(c1)nc(CCN1CCCCC1)n2C	-2	-1	9	100	.
O=C1NCC(=O)N2CCC[C@@H]12	.	0	54*	101	9
CCN1C(=O)/C(=C/c2cccs2)N(C)C1=S	-3	5	19	98	.
CCc1cccc(NS(=O)(=O)c2cccc3cccnc23)c1	-3	-3	-4	98	.
Cc1c(NC(=S)NC(=O)c2ccccc2)c(=O)n(-c2ccccc2)n1C	-2	-14	3	88	.
Cc1cc(C(=O)N2CCN(S(=O)(=O)c3ccccc3C#N)CC2)c(C)o1	-3	18	10	103	.
Cc1c(C)c2c(OCC(=O)N[C@@H](Cc3ccccc3)C(=O)O)cc3c(c2oc1=O)CCC(C)(C)O3	.	2	64*	92	14
COc1ccc(/C=C2\SC(=N)N(c3nccs3)C2=O)cc1OC	-17	0	3	76	.
Cc1noc(C)c1CSCC(=O)Nc1nc2ccc(S(C)(=O)=O)cc2s1	-6	1	50*	95	0
CCN1CCN(c2nc(Nc3cccc(OC)c3)nc(N)c2[N+](=O)[O-])CC1	-3	-4	44	107	-28
COc1ccc(NC(=O)Cn2cc(C(C)=O)c3ccccc32)cc1	3	-8	7	99	3
CCOc1ccc(CN2CCCC(N3CCN(c4ccc(OC)cc4)CC3)C2)cc1 (stereo not given)	-4	18	9	95	.
Nc1nc(CN2CCN(c3ccccc3F)CC2)nc(Nc2ccccc2)n1	-5	-1	76*	93	0
CCCCNC(=O)/C(C#N)=C/c1ccc(C(=O)OC)cc1	.	-1	4	100	21
[O-]/[N+](=C\c1ccccc1)c1ccccc1	-10	1	-1	94	.
CC1(C(=O)NS(=O)(=O)c2ccc(F)cc2F)CCN1C(=O)Cc1cc(F)ccc1F (stereo not given)	-10	-4	.	86	.
O=C1C(=Cc2ccccc2Cl)CCc2ccccc21	-8	3	.	98	.
CC(C)CCNC(=O)[C@@H](Cc1ccccc1)NC(=O)[C@H]1O[C@@H](n2ccc(=O)[nH]c2=O)[C@H](O)[C@@H]1O	-3	.	.	.	.
Cc1cc(C)nc(NC(=O)c2cccc(Cl)c2)n1	-6	-2	53*	102	-2
Cc1cc(/C=C(/C#N)C(=O)Nc2ccccc2)c(C)n1-c1cccnc1	-7	3	94*	106	-2
COC(=O)c1cc2c(c3c4cc(OC)ccc4n(S(=O)(=O)c4ccc(OC)cc4)c13)C(=O)N(Cc1ccccc1OC)C2	-5	.	.	.	.
CC1(C)C(C(=O)O)N2C(=O)C(NC(=O)Cc3ccccc3)C2S1=O (stereo not given)	-5	1	59*	98	-8
Cc1cccc(C)c1NC(=O)C1CCCN(CCCc2ccccc2)C1 (stereo not given)	.	3	.	91	.
COc1cc(NC(=O)Cn2nc(Cc3cccnc3)c3ccccc3c2=O)cc(OC)c1OC	-3	9	20	100	.
C[C@@H]1CN([C@H](C)CO)C(=O)c2c(c3ccccc3n2C)-c2ccccc2CO[C@H]1CN(C)Cc1ccc(C(F)(F)F)cc1	-7	4	.	104	.
COc1ccc(C(=O)N(Cc2ccco2)Cc2cccs2)c(O)c1	.	2	54*	98	1
Nn1nnc2ccccc21	-5	-2	56*	102	-3
